# Screening results deposited in PubChem BioAssay by National Center for Advancing Translational Sciences (NCATS).
# Rows were chosen to be rich in hits. Some 10% of all compounds tested hit in one or more screens of this group.
# NPR1 antag = antagonists of human natriuretic peptide receptor Npr1; P16066; AID 1347048; 1.6% of 76,000 active; Potency, µM (doses to about 46.3 µM), actives largely listed as inhibitors; HEK293 hNpr1 GloSensor cGMP, ANP-stimulated luminescence; calls by dose curve; also: nearly all actives have a fitted effect of over 60% in size
#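 HEK293 cells stably expressing human Npr1 and cGMP GloSensor pGS-40F, loaded 2 h with 2% GloSensor reagent, given compound 30 min at room temperature. Luminescence read before and 20 min after 0.1 nM hNppA.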
# HEK cytotox = HEK 293 cell cytotoxicity; HEK 293 viability, ATP luminescence (CellTiter-Glo), 48-72 h; Potency, µM (highest dose often 115 µM), most hits filed as inhibitors; 6.6% of 94,000 active; AID 1345083; also: nearly all actives have a fitted effect of over 60% in size
#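 CellTiter-Glo luminescence (cellular ATP) was read after 48 or 72 hr of compound exposure at 37 degree Celsius. Cells were HEK 293 plated at 250 cells/well.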
# FLuc inh = inhibitors of firefly (Photinus pyralis) luciferase; P08659; purified P. pyralis luciferase, luminescence, biochemical; Potency, µM (highest dose often 115 µM), most hits filed as inhibitors; 2.5% of 76,000 active; AID 1347043; also: nearly all actives have a fitted effect of over 65% in size
#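 Purified P. pyralis luciferase (10nM final) in 50mM Tris acetate pH 7.5, 10mM Mg acetate, 0.01% Tween-20, 0.05% BSA with 10uM D-luciferin and 10uM ATP. Compounds titrated qHTS. Luminescence imaged on CCD.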
# NIH3T3 tox = cytotoxic compounds in NIH 3T3 cells; NIH 3T3 viability, CellTiter-Glo ATP luminescence, 48-72 h; Potency, µM (doses to about 96.7 µM), actives largely listed as inhibitors; 4.3% of 94,000 active; AID 1345082; also: nearly all actives have a fitted effect of over 55% in size
#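 Cells were seeded at 400 per well, treated with pin-transferred compound, and kept 48 or 72 hr at 37 °C before CellTiter-Glo addition and luminescence imaging of cellular ATP.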
# GPT2 inhibitor = inhibitors of human GPT2 alanine aminotransferase; Recombinant GPT2, coupled pyruvate oxidase/HRP Amplex Red fluorescence; Potency, µM (doses to about 57.7 µM), actives largely listed as inhibitors; 0.25% of 100,000 active; also: nearly all actives have a fitted effect of over 60% in size
# Target sequence (Q8TD30 whole entry, looked up): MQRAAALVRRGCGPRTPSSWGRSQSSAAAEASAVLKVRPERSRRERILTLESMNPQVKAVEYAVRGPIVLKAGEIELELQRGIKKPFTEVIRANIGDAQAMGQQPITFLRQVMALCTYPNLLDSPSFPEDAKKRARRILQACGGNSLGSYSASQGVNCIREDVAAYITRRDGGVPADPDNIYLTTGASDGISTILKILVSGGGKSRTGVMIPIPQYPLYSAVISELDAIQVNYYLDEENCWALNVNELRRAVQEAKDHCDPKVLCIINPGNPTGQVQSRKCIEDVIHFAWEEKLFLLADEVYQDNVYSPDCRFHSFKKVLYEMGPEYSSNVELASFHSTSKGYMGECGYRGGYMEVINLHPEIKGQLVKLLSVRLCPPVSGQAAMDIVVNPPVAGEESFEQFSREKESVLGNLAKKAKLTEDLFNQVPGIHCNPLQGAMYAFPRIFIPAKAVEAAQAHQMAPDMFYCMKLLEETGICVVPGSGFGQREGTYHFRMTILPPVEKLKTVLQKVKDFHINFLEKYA
#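 Fluorescence of coupled pyruvate oxidase/HRP/Amplex Red system (50uM Amplex, 30 min, dark) reports pyruvate formed by GPT2. Enzyme reaction: 10ng/uL GPT2, 2mM L-alanine, 250uM a-KG, 30 min room temperature, pH 7.5; 50uM AOA control.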
# A number is an active result; 0 = inactive; ? = inconclusive; - = no result given; ! = a repeat was not active. Unless noted, calls follow the shape of the dose curve; as a rule, active = well fitted curve in the direction sought with a large enough effect; inconclusive = small, poorly fitted or top-dose-only effect, or another doubt; inactive = no such curve, though single readings can be large; an effect the other way counts as inactive or inconclusive.
SMILES,NPR1 antag,HEK cytotox,FLuc inh,NIH3T3 tox,GPT2 inhibitor
COC(=O)c1cccc(COCC2=CC(C)(C)COc3ccc(OC)cc32)c1,-,28µM,-,?,-
O=C(Nc1cccc(F)c1)[C@@H]1C[C@@H](c2ccc(F)cc2)N([S+](=O)([O-])c2ccccc2)C1,0,35µM,0,?,0
O=C1NC2(CCN(CC3CCCCC3)C2)Oc2ccccc21 (centres undefined),0,63µM,0,?,0
CSc1ccc(-c2cccc(C(=O)NCC(=O)NCc3ccc(C(F)(F)F)cc3)c2)cc1,-,45µM,-,?,0
Cc1oc(C(O)c2cccc(O)c2)nc1C(=O)Nc1ccc(N2CCOCC2)cc1 (centres undefined),?,?,5µM,?,0
Cc1ccc(-c2nc(C(=O)NCc3ccccc3F)no2)cc1,0,0,22µM,0,0
CCOc1ccc(CN2C[C@@H](NC(=O)COC)C[C@H]2CO)cc1,0,0,0,?,0
CN1c2cc(C(=O)Nc3ccc(Br)cc3)ccc2C(=O)N2CCCCCC21 (centres undefined),0,35µM,?,?,0
Cc1cc(C(=O)NC[C@@H]2CC[C@H]3C[C@@H]2C3(C)C)ccc1Cl,?,?,0,35.5µM,0
COc1ncccc1-c1cc2c(nc1OC)nc(CCc1ccccc1)n2C,0,?,0,?,0
Cc1ccc(CNC[C@H]2Cn3cc(-c4ccccc4)nc3CO2)cc1,0,?,0,?,0
CC(=O)Nc1ccc(CN2CCCC3(Cc4ccccc4CNC3=O)C2)cc1 (centres undefined),-,0,-,0,0
COc1ccc(Nc2cnc3ccc(N(C)Cc4cccnc4)nn23)cc1,0,?,0,?,0
O=C(c1ccc(F)cc1)N1Cc2[nH]cnc2C[C@H]1c1nc(-c2ccc(Cl)cc2)no1,0,?,0,?,0
COc1ncccc1-c1nccc2c(=O)cc(-c3ccncc3)oc12,0,0,0,28.2µM,?
Cc1ccc(-c2noc([C@@H]3C[C@@H](O)CN3Cc3ccccc3O)n2)cc1F,0,?,50.1µM,44.7µM,0
Cc1ccc(C2c3cc(OCc4nc(C(=O)NCC5CC5)co4)ccc3CCN2C(=O)C2CC2)cc1 (centres undefined),0,35µM,0,28µM,0
CNC(=O)CCn1ncc2cc(OCc3ccccc3-c3ccc(OC)cc3)ccc21,0,100µM,0,89µM,0
CC(C)Oc1ccc2c(NC(=O)c3ccnn3C)nn(Cc3ccccc3)c2c1,0,?,0,?,0
CC(c1ccc(F)cc1)N1Cc2cc(NC(=O)c3cccs3)ccc2OCC1=O (centres undefined),?,22µM,0,?,0
COc1ccc(-c2cc(-c3cccc(OC)c3OC)cn3cncc23)cc1,0,89µM,?,?,0
CC1(COc2ccccc2)COc2ccc(C(=O)NCc3ccncc3)cc2N1 (centres undefined),?,?,0,?,0
O=C(NCc1cccc(Cl)c1)c1cc(-c2cccs2)c2cccn2n1,-,28µM,-,?,?
CC(C)C[C@@H]1N[C@H](C(=O)NCc2cccs2)Cc2cn(CC3CC3)c3cccc1c23,0,63µM,0,71µM,0
O=C(c1c[nH]c2ccccc12)N1CCC2(CC1)CN(c1ccncn1)CC2CO (centres undefined),0,0,0,0,0
SMILES,NPR1 antag,HEK cytotox,FLuc inh,NIH3T3 tox,GPT2 inhibitor
COc1ccc(-c2nnc3ccc(N4CCCC4)nn23)nc1,0,0,0,31.6µM,0
O=C(c1cc2n(n1)CCCN(Cc1ccccc1)C2)N1CC(n2cccn2)C1,0,0,0,0,0
Cc1ccsc1-c1[nH]nc2ncc(-c3ccc(F)cc3)nc12,0,71µM,0,?,0
COc1ccc2ccc(OCc3nc(C(=O)N(C)CC(C)O)co3)cc2c1 (centres undefined),?,?,0,?,0
COc1ccc(C(=O)N2CCC3(CC2)NC(=O)N(Cc2ccccc2)C3=O)cc1F,?,?,0,0,0
O=C1NCCCCCCN(C(=O)CCC2CCCC2)[C@H]2C[C@H](c3nc(Cc4ccccc4)no3)C[C@@H]12,0,32µM,0,?,0
